Source: PubChem BioAssay (NCATS)
Records with an inconclusive call do not appear. A call without a number means that no potency is given here. Activity calls are given as the source filed them. Calls follow the shape of the dose curve; as a rule, active = well fitted inhibition curve with a large enough effect; inconclusive = small, poorly fitted or top-dose-only effect; inactive = no such curve, though single readings can be large or run the other way.

Tested on: Zika virus NS2B-NS3 protease (linked construct)
Experiment: Primary screen NINDS Rhodamine qHTS for Zika virus inhibitors (AID 1347160); also: nearly all actives have a fitted effect of over 55% in size
Details: purified NS2B-NS3 protease, Rhodamine110 substrate fluorescence; series mostly up to 33.1 µM
Procedure, shortened: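 In 10 mM Tris-HCl pH 8.0 containing 0.01% Tween 20, linked NS2B-NS3 protease (25 nM final) is exposed to test compounds for 15 min. Cleavage of 1.5 microM Rhodamine110 substrate is tracked by fluorescence over 15 min.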

Structure (SMILES)	Potency
COc1cc(CO)cc(OC)c1O[C@@H]1O[C@H](CO)[C@@H](O)[C@H](O)[C@H]1O	inactive
NC(=O)c1ccc(F)c2c1C[C@@H](N(C1CCC1)C1CCC1)CO2	inactive
CCCNCCOc1ccc(NC(=O)c2c[nH]c3c2C(=O)CCC3)cc1F	inactive
CCCO[C@@H]1O[C@H](CO)[C@@H](O)[C@H](O)[C@H]1O[C@@H]1OC[C@@H](O)[C@H](O)[C@H]1O	inactive
CCOC(=O)C(CCc1ccccc1)NC1CCCN2CCCC(C(=O)O)N2C1=O (centres undefined)	inactive
O=C(NCC(=O)N1CCCC1)Nc1ccc2ccccc2c1	inactive
O=C(C[C@@H]1C(C(=O)O)=CO[C@@H](O[C@@H]2O[C@H](CO)[C@@H](O)[C@H](O)[C@H]2O)/C1=C\CO)OCCc1ccc(O)c(O)c1	inactive
C[C@]1(OC(=O)/C=C\c2ccc(O)cc2)C[C@@H](O)[C@]2(O)C=CO[C@@H](O[C@@H]3O[C@H](CO)[C@@H](O)[C@H](O)[C@H]3O)C12 (some centres undefined)	inactive
C/C=C/C=C/C=C/C(=O)N(C)C(C(=O)NC(C)C(=O)N1CCCC1C(N)=O)C(C)C (centres undefined)	inactive
N#Cc1ccc(C2CCCc3cncn32)cc1 (centres undefined)	inactive
COC(=O)[C@]1(C)CCC[C@@]2(C)[C@@H]3CC[C@@H]4C[C@@]3(CC[C@@H]21)C[C@H]4C(=O)O	inactive
FC(F)(F)Oc1ccc(-c2ccc3nnc(C(F)(F)F)n3c2)cc1	inactive
CC/C=C/C(O)C(O)C1=C(C)C(=O)C2(O1)C(=O)NC(OC)(C(=O)c1ccccc1)C2O (centres undefined)	inactive
C[C@H]1[C@H](C)CC[C@]2(C(=O)O)CC[C@]3(C(=O)O)C(=CCC4[C@@]5(C)CC[C@H](O[C@@H]6O[C@@H](C)[C@H](O)[C@@H](O)[C@H]6O)C(C)(C)C5CC[C@]43C)[C@H]12 (some centres undefined)	inactive
